# Laboratory results as given in PubChem BioAssay (EPA / NIEHS).
# Records with an inconclusive call do not appear. Active and inactive are the calls of the source. Rule for the calls: active = hit-call score of the fitted dose curve at least 0.9, where 1 is the maximum; inconclusive = response in the unintended direction; inactive = score below 0.9.
# What was measured:
# [1] = molecular target: Cytochrome P450 2C19 (Homo sapiens) (UniProt P33261); assay: NVS_ADME_hCYP2C19: NovaScreen (NVS) CYP450-related Enzyme Activity (ADME) Assay for human CYP2C19 (AID 2283113);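 for AC50: potency for inhibition seen as loss of fluorescent signal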
# Method in brief: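 Biochemical CYP2C19 inhibition screen: insect-cell recombinant protein plus fluorescent substrate, 1 h, fluorescence intensity. Acetonitrile defined baseline activity. Single 10 uM concentration in duplicate, with concentration-response follow-up for actives.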
# [2] = molecular target: human CYP4F12, CYP4F12 (gene 66002) (UniProt Q9HCS2); assay: NVS_ADME_hCYP4F12: NovaScreen (NVS) CYP450-related Enzyme Activity (ADME) Assay for human CYP4F12 (AID 2283111)
# human CYP4F12, CYP4F12 (gene 66002), sequence (Q9HCS2 whole entry, looked up): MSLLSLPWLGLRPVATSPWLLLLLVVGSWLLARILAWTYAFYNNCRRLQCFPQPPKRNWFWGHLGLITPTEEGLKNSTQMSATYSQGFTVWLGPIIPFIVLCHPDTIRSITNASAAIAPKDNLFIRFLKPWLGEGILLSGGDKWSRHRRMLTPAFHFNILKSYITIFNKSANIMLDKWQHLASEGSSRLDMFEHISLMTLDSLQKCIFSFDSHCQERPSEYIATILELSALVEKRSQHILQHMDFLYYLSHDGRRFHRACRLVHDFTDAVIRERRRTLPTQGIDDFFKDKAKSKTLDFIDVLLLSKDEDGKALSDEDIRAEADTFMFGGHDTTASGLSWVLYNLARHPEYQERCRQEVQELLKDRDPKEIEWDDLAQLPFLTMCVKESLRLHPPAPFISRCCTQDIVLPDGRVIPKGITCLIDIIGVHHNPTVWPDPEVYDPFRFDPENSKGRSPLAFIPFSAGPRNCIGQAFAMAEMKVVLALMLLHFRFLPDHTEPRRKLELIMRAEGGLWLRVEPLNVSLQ
# Method in brief: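 Recombinant enzyme with a fluorescent substrate, signal read at 0.5 h post-dose; activity loss analysed relative to acetonitrile. Compounds first run in duplicate at 10 uM, with follow-up concentration-response testing of actives.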
# [3] = molecular target: human Caspase 4 (CASP4), CASP4 (gene 837) (UniProt P49662); assay: NVS_ENZ_hCASP4: NovaScreen (NVS) Enzymatic Assay for human Caspase 4 (CASP4) (AID 2283143)
# Method in brief: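 Compounds were first tested in duplicate at 25 uM, and hits were titrated singly to a 50 uM maximum. Recombinant protease from E. coli was read by fluorescence 2 h post-dose, and activity loss was fitted against the DMSO baseline.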
# [4] = molecular target: human Caspase 8 (CASP8), CASP8 (gene 841) (UniProt Q14790); assay: NVS_ENZ_hCASP8: NovaScreen (NVS) Enzymatic Assay for human Caspase 8 (CASP8) (AID 2283146)
# Method in brief: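 The primary screen tested compounds in duplicate at a single 25 uM concentration, with actives followed up in concentration series. Activity of recombinant (E. coli) protease was measured by fluorescence 1 h post-dose, as signal loss against DMSO.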
# [5] = molecular target: human Aurora Kinase A - serine/threonine-protein Kinase 6 (AurA), AURKA (gene 6790) (UniProt O14965); assay: NVS_ENZ_hAurA: NovaScreen (NVS) Enzymatic Assay for human Aurora Kinase A - serine/threonine-protein Kinase 6 (AurA) (AID 2283142)
# human Aurora Kinase A - serine/threonine-protein Kinase 6 (AurA), AURKA (gene 6790), sequence (O14965 whole entry, looked up): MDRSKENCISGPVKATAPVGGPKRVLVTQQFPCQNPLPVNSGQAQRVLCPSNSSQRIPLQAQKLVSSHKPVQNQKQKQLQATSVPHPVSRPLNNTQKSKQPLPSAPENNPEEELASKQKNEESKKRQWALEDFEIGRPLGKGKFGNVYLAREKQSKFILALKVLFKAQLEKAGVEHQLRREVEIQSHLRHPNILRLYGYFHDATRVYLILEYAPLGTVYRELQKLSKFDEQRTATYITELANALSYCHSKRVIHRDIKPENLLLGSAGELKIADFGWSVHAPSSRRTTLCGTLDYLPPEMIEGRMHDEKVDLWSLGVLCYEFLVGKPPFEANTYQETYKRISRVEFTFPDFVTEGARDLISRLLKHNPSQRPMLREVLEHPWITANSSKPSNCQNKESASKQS
# Method in brief: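 Recombinant human AurA activity read by fluorescence after mobility-shift separation of product from substrate; 1 hour incubation. Chemicals first run in duplicate at 25 uM, then concentration series to 50 uM if over threshold; fitted relative to DMSO.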
# [6] = molecular target: human Colony Stimulating Factor 1 Receptor (CSF1R), CSF1R (gene 1436) (UniProt P07333); assay: NVS_ENZ_hCSF1R: NovaScreen (NVS) Enzymatic Assay for human Colony Stimulating Factor 1 Receptor (CSF1R) (AID 2283150)
# human Colony Stimulating Factor 1 Receptor (CSF1R), CSF1R (gene 1436), sequence (P07333 whole entry, looked up): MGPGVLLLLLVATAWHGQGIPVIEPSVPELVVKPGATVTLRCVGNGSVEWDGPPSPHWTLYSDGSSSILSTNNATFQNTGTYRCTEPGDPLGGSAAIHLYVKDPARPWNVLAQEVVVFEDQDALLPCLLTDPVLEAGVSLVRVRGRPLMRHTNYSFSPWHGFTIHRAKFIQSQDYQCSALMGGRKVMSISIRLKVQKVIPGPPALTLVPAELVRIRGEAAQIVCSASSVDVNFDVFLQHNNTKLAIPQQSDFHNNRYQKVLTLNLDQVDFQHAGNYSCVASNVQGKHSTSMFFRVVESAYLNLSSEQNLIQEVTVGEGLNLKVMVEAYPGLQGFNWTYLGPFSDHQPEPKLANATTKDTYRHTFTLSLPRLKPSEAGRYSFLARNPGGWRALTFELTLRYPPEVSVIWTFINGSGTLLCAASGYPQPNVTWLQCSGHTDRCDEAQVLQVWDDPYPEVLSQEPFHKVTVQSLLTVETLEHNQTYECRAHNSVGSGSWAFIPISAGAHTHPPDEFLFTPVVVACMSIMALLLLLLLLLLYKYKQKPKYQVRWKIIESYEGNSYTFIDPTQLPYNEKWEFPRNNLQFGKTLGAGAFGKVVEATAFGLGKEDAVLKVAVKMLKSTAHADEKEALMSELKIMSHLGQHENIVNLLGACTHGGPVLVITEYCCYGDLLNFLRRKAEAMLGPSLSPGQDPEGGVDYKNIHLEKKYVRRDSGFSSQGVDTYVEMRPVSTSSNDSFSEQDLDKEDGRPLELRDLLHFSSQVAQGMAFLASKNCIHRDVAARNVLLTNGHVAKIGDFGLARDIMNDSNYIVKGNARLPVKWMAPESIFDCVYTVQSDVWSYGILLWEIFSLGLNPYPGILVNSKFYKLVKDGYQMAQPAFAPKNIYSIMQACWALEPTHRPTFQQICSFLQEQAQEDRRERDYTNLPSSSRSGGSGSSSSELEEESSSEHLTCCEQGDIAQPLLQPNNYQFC
# Method in brief: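 Compounds screened in duplicate at 25 uM, then concentration-response (top 50 uM) for those passing threshold such as 30% inhibition; recombinant CSF1R activity measured 1 h post-dosing via fluorescent substrate/product mobility-shift separation, loss of signal versus DMSO.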
# [7] = molecular target: human AKT serine/threonine Kinase 2 (AKT2), AKT2 (gene 208) (UniProt P31751); assay: NVS_ENZ_hAKT2: NovaScreen (NVS) Enzymatic Assay for human AKT serine/threonine Kinase 2 (AKT2) (AID 2283141)
# Method in brief: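 Cell-free fluorescence/electrophoretic mobility shift readout of recombinant human AKT2 activity, 1 h after chemical dosing. Duplicate primary screen at 25 uM, then singleton concentration-response up to 50 uM; loss of signal versus DMSO baseline.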
# [8] = molecular target: human Beta-secretase (BACE), BACE1 (gene 23621) (UniProt P56817); assay: NVS_ENZ_hBACE: NovaScreen (NVS) Enzymatic Assay for human Beta-secretase (BACE) (AID 2283140);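 note: hits are inhibitors that reduce fluorescent substrate signal versus DMSO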
# human Beta-secretase (BACE), BACE1 (gene 23621), sequence (P56817 whole entry, looked up): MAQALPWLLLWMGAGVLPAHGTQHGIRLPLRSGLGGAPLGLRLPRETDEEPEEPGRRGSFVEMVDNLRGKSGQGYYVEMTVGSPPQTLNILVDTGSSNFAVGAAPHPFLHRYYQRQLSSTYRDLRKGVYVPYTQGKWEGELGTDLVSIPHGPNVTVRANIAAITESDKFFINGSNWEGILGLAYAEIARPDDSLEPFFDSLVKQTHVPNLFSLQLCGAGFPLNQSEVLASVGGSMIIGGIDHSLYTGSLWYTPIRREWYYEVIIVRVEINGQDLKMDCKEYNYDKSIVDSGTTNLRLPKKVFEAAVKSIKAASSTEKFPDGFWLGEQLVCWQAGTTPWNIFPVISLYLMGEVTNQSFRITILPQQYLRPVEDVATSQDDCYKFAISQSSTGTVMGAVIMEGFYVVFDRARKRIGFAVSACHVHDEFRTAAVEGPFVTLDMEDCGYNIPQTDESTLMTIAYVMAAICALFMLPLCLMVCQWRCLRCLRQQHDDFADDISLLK
# Method in brief: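 SF9-expressed enzyme, cell-free; fluorescent substrate readout after 1 h. Screened at 25 uM single concentration, duplicate; hits retested in concentration series. Activity relative to DMSO baseline, loss-of-signal.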
# [9] = molecular target: human Acetylcholinesterase (AChE), ACHE (gene 43) (UniProt P22303); assay: NVS_ENZ_hAChE: NovaScreen (NVS) Enzymatic Assay for human Acetylcholinesterase (AChE) (AID 2283129)
# human Acetylcholinesterase (AChE), ACHE (gene 43), sequence (P22303 whole entry, looked up): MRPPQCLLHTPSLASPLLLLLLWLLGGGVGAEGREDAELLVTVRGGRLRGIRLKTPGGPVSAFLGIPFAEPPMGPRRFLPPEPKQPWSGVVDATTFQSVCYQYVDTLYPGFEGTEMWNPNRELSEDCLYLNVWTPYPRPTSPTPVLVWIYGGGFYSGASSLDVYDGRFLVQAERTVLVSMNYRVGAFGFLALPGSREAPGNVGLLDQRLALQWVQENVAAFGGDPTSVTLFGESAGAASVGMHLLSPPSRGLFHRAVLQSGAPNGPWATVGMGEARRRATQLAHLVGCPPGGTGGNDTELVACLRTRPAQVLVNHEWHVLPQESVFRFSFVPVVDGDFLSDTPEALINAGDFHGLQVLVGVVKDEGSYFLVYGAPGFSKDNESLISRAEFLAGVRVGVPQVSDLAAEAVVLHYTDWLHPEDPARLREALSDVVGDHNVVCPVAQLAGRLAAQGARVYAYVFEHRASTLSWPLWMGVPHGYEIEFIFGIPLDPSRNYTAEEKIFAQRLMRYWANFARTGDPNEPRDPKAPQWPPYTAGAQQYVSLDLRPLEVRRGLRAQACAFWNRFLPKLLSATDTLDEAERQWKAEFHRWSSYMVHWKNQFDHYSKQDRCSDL
# Method in brief: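 Actives from a duplicate single-point screen (25 uM) were followed up in concentration series. Enzyme activity read by absorbance (colorimetric) 0.33 hour after dosing, cell-free, normalized to DMSO, with loss of signal scored.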
# [10] = molecular target: human AMP-activated Protein Kinase, alpha 1 (AMPKa1), PRKAA1 (gene 5562) (UniProt Q13131); assay: NVS_ENZ_hAMPKa1: NovaScreen (NVS) Enzymatic Assay for human AMP-activated Protein Kinase, alpha 1 (AMPKa1) (AID 2283130)
# human AMP-activated Protein Kinase, alpha 1 (AMPKa1), PRKAA1 (gene 5562), sequence (Q13131 whole entry, looked up): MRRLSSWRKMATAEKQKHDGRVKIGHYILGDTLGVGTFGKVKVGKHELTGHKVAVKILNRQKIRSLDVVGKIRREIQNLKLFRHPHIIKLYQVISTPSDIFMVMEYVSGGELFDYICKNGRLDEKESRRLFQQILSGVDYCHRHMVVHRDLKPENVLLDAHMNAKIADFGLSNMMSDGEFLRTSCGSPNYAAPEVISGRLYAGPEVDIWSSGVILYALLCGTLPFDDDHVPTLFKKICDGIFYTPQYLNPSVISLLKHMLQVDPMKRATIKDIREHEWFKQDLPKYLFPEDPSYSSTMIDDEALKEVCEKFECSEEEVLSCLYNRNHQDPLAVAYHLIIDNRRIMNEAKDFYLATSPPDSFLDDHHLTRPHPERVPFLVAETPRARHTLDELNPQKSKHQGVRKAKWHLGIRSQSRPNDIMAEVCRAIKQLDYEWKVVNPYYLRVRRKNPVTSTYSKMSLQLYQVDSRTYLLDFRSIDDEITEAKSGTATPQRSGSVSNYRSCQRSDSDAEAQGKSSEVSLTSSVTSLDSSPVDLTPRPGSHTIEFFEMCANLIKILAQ
# Method in brief: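 Compounds were screened in duplicate at 25 uM, and those reaching ~30% inhibition were titrated up to 50 uM. The enzyme was recombinant human AMPKα1, and kinase turnover was read by fluorescence/mobility shift 1 h post-dosing as loss of signal versus DMSO.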
# [11] = molecular target: human Caspase 5 (CASP5), CASP5 (gene 838) (UniProt P51878); assay: NVS_ENZ_hCASP5: NovaScreen (NVS) Enzymatic Assay for human Caspase 5 (CASP5) (AID 2283137)
# Method in brief: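 Fluorescent substrate readout of CASP5 activity (loss-of-signal), measured 2 h post-dose. Protein expressed in E. coli. Primary screen duplicate at 25 uM; actives meeting threshold (e.g., 30% inhibition) rerun singleton, max 50 uM.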
# [12] = molecular target: human Elastase, ELANE (gene 1991) (UniProt P08246); assay: NVS_ENZ_hElastase: NovaScreen (NVS) Enzymatic Assay for human Elastase (AID 2283153)
# Method in brief: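 Concentration-response to 50 uM max, run singly for chemicals passing a threshold (e.g., 30% inhibition) in a duplicate 25 uM single-point screen. Neutrophil-derived human elastase, absorbance read-out of enzyme activity at 1.5 h; DMSO baseline.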
# [13] = molecular target: human Epidermal Growth Factor Receptor (EGFR), EGFR (gene 1956) (UniProt P00533); assay: NVS_ENZ_hEGFR: NovaScreen (NVS) Enzymatic Assay for human Epidermal Growth Factor Receptor (EGFR) (AID 2283151)
# human Epidermal Growth Factor Receptor (EGFR), EGFR (gene 1956), sequence (P00533 whole entry, looked up): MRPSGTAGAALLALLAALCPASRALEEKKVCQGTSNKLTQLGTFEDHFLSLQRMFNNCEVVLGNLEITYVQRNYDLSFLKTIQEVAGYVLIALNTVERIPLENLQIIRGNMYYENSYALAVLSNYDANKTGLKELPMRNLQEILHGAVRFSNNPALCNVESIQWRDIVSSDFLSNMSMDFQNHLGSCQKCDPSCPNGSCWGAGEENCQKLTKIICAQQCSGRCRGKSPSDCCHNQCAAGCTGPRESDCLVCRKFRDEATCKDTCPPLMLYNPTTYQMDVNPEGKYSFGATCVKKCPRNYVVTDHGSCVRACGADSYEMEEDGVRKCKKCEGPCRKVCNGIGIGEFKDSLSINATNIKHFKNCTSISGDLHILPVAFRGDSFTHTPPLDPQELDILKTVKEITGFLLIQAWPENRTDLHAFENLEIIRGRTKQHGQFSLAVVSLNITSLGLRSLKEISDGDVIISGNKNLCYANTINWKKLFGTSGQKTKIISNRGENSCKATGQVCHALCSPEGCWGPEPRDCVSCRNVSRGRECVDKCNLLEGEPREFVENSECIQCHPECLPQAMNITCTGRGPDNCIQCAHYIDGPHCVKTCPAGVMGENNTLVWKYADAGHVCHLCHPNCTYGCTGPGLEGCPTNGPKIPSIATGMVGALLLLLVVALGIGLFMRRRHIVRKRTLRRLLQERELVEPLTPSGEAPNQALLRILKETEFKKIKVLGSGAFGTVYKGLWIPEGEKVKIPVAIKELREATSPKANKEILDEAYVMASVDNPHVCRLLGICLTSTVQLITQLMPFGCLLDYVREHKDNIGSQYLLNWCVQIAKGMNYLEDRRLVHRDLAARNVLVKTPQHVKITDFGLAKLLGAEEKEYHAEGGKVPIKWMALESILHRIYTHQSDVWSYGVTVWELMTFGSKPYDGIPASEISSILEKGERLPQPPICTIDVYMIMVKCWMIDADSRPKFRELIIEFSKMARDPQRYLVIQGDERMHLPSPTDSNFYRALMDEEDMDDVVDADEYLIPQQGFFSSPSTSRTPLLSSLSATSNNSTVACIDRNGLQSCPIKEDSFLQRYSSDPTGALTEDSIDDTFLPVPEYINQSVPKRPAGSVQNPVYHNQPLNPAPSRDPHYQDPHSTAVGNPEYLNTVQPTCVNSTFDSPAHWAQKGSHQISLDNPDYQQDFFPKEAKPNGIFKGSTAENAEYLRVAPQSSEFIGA
# Method in brief: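 Cell-free kinase assay, fluorescence plus electrophoretic mobility shift separating substrate and product, read 1 hour after dosing; loss of signal vs DMSO. Duplicate screen at 25 uM, then concentration-response to 50 uM.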
# [14] = molecular target: human Acid Phosphatase 1 (ACP1), ACP1 (gene 52) (UniProt P24666); assay: NVS_ENZ_hACP1: NovaScreen (NVS) Enzymatic Assay for human Acid Phosphatase 1 (ACP1) (AID 2283136)
# human Acid Phosphatase 1 (ACP1), ACP1 (gene 52), sequence (P24666 whole entry, looked up): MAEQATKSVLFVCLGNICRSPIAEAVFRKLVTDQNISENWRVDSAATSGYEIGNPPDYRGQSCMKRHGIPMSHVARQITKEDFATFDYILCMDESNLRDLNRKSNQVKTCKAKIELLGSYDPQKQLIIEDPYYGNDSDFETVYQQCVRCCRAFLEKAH
# Method in brief: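 Cell-free fluorescence read-out of phosphatase activity, substrate and product separated by mobility shift, taken 1.5 h after compound addition; protein produced in Sf9. Single 25 uM duplicate screen, followed by concentration series for actives, scored as signal loss relative to DMSO.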
# [15] = molecular target: human Casein Kinase 1-delta (CK1D), CSNK1D (gene 1453) (UniProt P48730); assay: NVS_ENZ_hCK1D: NovaScreen (NVS) Enzymatic Assay for human Casein Kinase 1-delta (CK1D) (AID 2283148)
# Method in brief: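 Recombinant human CK1-delta, cell-free; fluorescent substrate with electrophoretic mobility-shift separation of product, read 1 h after dosing. Single 25 uM duplicate screen, then concentration-response up to 50 uM; loss of signal vs DMSO.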
# [16] = molecular target: human AKT serine/threonine Kinase 1 (AKT1), AKT1 (gene 207) (UniProt P31749); assay: NVS_ENZ_hAKT1: NovaScreen (NVS) Enzymatic Assay for human AKT serine/threonine Kinase 1 (AKT1) (AID 2283138)
# Method in brief: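 Fluorescence and mobility-shift readout of kinase activity, taken 1 h post-dosing in a cell-free format with recombinant protein. Primary screen at 25 uM in duplicate; hits (e.g. 30% inhibition) retested in concentration series topping at 50 uM.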
# [17] = molecular target: CDK2 (gene 1017) (UniProt P24941); assay: NVS_ENZ_hCDK2: NovaScreen (NVS) Enzymatic Assay for human Cyclin-Cependent Kinase 2 (CDK2) (AID 2283144)
# Method in brief: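 Compounds screened in duplicate at 25 uM, then in singleton concentration-response to a maximum of 50 uM, against recombinant CDK2; kinase activity read 1 hr after dosing by fluorescence with mobility-shift separation of substrate and product.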
# [18] = molecular target: human Caspase 2 (CASP2), CASP2 (gene 835) (UniProt P42575); assay: NVS_ENZ_hCASP2: NovaScreen (NVS) Enzymatic Assay for human Caspase 2 (CASP2) (AID 2283135)
# Method in brief: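 Single-point duplicate testing at 25 uM preceded concentration series topping at 50 uM. Activity of the recombinant E. coli-derived protease was followed by fluorescent substrate cleavage 1 h post-dosing, relative to DMSO.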
smiles,measurement,setting,value
COP(=S)(OC)SCN1C(=O)c2ccccc2C1=O,AC50,[1],0.593 µM (active)
Nc1ccc(N=Nc2ccccc2)cc1,outcome,[2],inactive
same,AC50,[1],6.47 µM (active)
same,outcome,[3],inactive
same,outcome,[4],inactive
Nc1ccc([N+](=O)[O-])cc1,AC50,[1],6.15 µM (active)
same,outcome,[5],inactive
same,outcome,[4],inactive
same,outcome,[6],inactive
CCCCCCCCn1sccc1=O,AC50,[1],6.04 µM (active)
same,outcome,[7],inactive
Nc1ccc(Oc2ccc(N)cc2)cc1,outcome,[1],inactive
Cc1cc(N=Nc2ccccc2C)ccc1N,AC50,[1],2.69 µM (active)
same,AC50,[8],25 µM (active)
Oc1ccc2ccc3cccc4ccc1c2c34,AC50,[9],7.92 µM (active)
same,AC50,[10],6.02 µM (active)
same,AC50,[11],5.32 µM (active)
same,AC50,[8],8.84 µM (active)
same,AC50,[3],5.26 µM (active)
same,AC50,[12],4.52 µM (active)
CCOC(=O)[C@]1(c2ccccc2)Oc2ccccc2[C@@H]1N,AC50,[1],2.09 µM (active)
same,AC50,[9],24.3 µM (active)
Cc1ccc([N+](=O)[O-])cc1,outcome,[2],inactive
CC(C)(C)C(O)(CCc1ccc(Cl)cc1)Cn1cncn1 (stereo not given),AC50,[1],0.698 µM (active)
same,outcome,[5],inactive
same,outcome,[13],inactive
Clc1ccc(C(c2ccc(Cl)cc2)C(Cl)Cl)cc1,AC50,[1],4.79 µM (active)
CCCCOC(=O)c1ccccc1C(=O)OCc1ccccc1,AC50,[1],2.72 µM (active)
CNC(=O)Oc1cccc2c1OC(C)(C)C2,AC50,[9],0.497 µM (active)
O=[N+]([O-])C(Br)(CO)CO,AC50,[1],1.93 µM (active)
same,AC50,[9],29.5 µM (active)
Nc1ccc(Cc2ccc(N)cc2)cc1,AC50,[1],14.4 µM (active)
CCCCC(CC)COC(=O)c1ccc(C(=O)OCC(CC)CCCC)c(C(=O)OCC(CC)CCCC)c1 (stereo not given),outcome,[9],inactive
same,outcome,[10],inactive
same,outcome,[13],inactive
C[C@]12C=CC3=C4CCC(=O)C=C4CC[C@H]3[C@@H]1CC[C@@H]2O,AC50,[1],5.75 µM (active)
same,AC50,[5],35.3 µM (active)
same,outcome,[6],inactive
CCN(CC)N=O,AC50,[2],6.21 µM (active)
same,outcome,[10],inactive
same,outcome,[14],inactive
same,outcome,[5],inactive
same,outcome,[15],inactive
same,outcome,[6],inactive
same,outcome,[13],inactive
O=C(Nc1ccccc1)c1ccccc1I,AC50,[1],4.95 µM (active)
CO[C@@H]1[C@H](OC(=O)NC(=O)CCl)CC[C@]2(CO2)[C@H]1[C@@]1(C)O[C@@H]1CC=C(C)C,AC50,[1],2.21 µM (active)
CCOc1cccc(C2(N3CCN(c4ccccc4)CC3)CCC(C)CC2)c1 (stereo not given),AC50,[2],4.36 µM (active)
CCNS(=O)(=O)C(F)(F)C(F)(F)C(F)(F)C(F)(F)C(F)(F)C(F)(F)C(F)(F)C(F)(F)F,AC50,[1],9.65 µM (active)
same,outcome,[10],inactive
same,outcome,[14],inactive
same,outcome,[16],inactive
same,AC50,[8],8.43 µM (active)
same,outcome,[7],inactive
same,outcome,[17],inactive
same,outcome,[15],inactive
same,outcome,[13],inactive
Clc1ccccc1Cl,AC50,[2],1.91 µM (active)
[Cl-].[Cl-].[Hg+2],AC50,[1],0.812 µM (active)
same,outcome,[18],inactive
